# Source: PubChem BioAssay (NCATS)
# Several values for one entry are separate records, joined by “and”; a condition that tells them apart may be missing. Equal values may be shown once. Inconclusive results are not listed. A number with no mark means an inactive call. Activity calls are given as the source filed them. Calls follow the shape of the dose curve; as a rule, active = well fitted inhibition curve with a large enough effect; inconclusive = small, poorly fitted or top-dose-only effect; inactive = flat fitted curve, though single readings scatter.
# Test system: CRL-7250
# Assay: Cytotoxic Profiling of Annotated Libraries Using Quantitative High-Throughput Screening (AID 1296008); also: nearly all actives have a fitted effect of over 60% in size
# Settings: Five cell lines viability, CellTiter-Glo ATP luminescence, 48-72 h; max response: stronger effect = lower value
# Summary of the method: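 Cytotoxicity was measured as CellTiter-Glo ATP luminescence, read after 10 min at room temperature. Compound treatment of the cells lasted 48 or 72 hr at 37 degrees Celsius in a qHTS format.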
# % is scaled to controls: 0 for no effect and ±100 for the full control effect; potency is read from the fitted curve at half-maximal effect.
SMILES,Potency,max response
O=C1NCCc2[nH]c(-c3ccncc3)cc21,7.43 µM (active),–
C[C@H]1COc2c(N3CCN(C)CC3)c(F)cc3c(=O)c(C(=O)O)cn1c23,–,-8.35%
C#C[C@]1(O)CC[C@@H]2[C@@H]3CCc4cc(O)ccc4[C@H]3CC[C@@]21C,–,-14.3%
C=CC(=O)N1CCc2ccc(-n3c(=O)ccc4cnc5ccc(-c6cnn(C)c6)cc5c43)cc21,3.72 µM (active),–
CN(C)c1ccc2cc(C(=O)N[C@@H](CCCN=C(N)CCl)C(=O)NCc3ccccc3)ccc2c1,18.7 µM (active),–
CC1=C(C(=O)Nc2cc3cn[nH]c3cc2F)C(c2ccc(Cl)cc2F)N=C(c2ccnc(Cl)c2)N1 (stereo not given),–,-26.3%
C#Cc1cccc(Nc2ncnc3cc(OCCOC)c(OCCO)cc23)c1,14.8 µM (active),–
NS(=O)(=O)OC[C@@H]1C[C@@H](n2ccc3c(N[C@H]4CCc5ccccc54)ncnc32)C[C@H]1O,2.64 µM (active),–
COc1cc2ncnc(Nc3cccc(Br)c3)c2cc1OC,–,-23.5%
Cc1cc(Nc2ncc3c(n2)N(C)C(=O)N(c2cc(NC(=O)c4cccc(C(F)(F)F)c4)ccc2C)C3)n(C)n1,0.469 µM (active),–
O=C(Nc1cc2cc[nH]c2cn1)c1ccccc1,18.7 µM (active),–
c1cc(N[C@@H]2CCNC2)nc(-c2cnc3ccc(-c4cn[nH]c4)cn23)c1,11.8 µM (active),–
C[C@]12CCC(=O)C=C1[C@@H]1CC1[C@H]1[C@H]3[C@@H]4C[C@H]4[C@@]4(CCC(=O)O4)[C@@]3(C)CC[C@H]12 (stereo not given in full),–,3.77%
CN1CCc2c(c3ccccc3n2Cc2ccc(C(=O)NO)cc2)C1,–,-28.2% and -9.31%
Cn1cc(-c2cnn3c(N)c(Br)c([C@H]4CCCNC4)nc23)cn1,20.9 µM (active),–
C[C@@H](Cc1cc2c(c(C(N)=O)c1)N(CCCO)CC2)NCCOc1ccccc1OCC(F)(F)F,20.6 µM (active),–
Cc1ccc([N+](=O)[O-])cc1S(=O)(=O)N(C)N=Cc1cnc2ccc(Br)cn12,0.0187 µM (active),–
FC(F)(F)c1ccc(Nc2nc3ccc(Oc4ccnc(-c5ncc(C(F)(F)F)[nH]5)c4)cc3[nH]2)cc1,13.2 µM (active) and 14.6 µM (active),–
CN(C)CCN1C(=O)c2cccc3cc(N)cc(c23)C1=O,10.5 µM (active),–
O=C(Nc1nnc(-c2ccco2)o1)c1cc(-c2ccccc2)nc2ccccc12,16.6 µM (active),–
